Screening data (PubChem BioAssay)
This is a sample that favours compounds with a hit; in the whole collection about 19% have one here.
SW480 rereplic: inducers of DNA re-replication in SW480 colon cancer cells. SW480 DNA re-replication, Hoechst DNA content imaging, 48 h. Potency, µM (highest dose often 46.1 µM), for the others: at the highest dose re-replication activation, hits mostly activators. hit rate 1.8% among 340,000; further: potency means the concentration at half of the fitted maximal effect; % of control where 0% means no effect; nearly all actives have a fitted effect of over 55% in size
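First, 250 cells per well were seeded. Next, compound or vehicle (23 nL) was pinned in, plates sat 48 hr at 37 C. Finally Hoechst was added for 40 min before fluorescence scanning.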
IL1B secr inh: inhibitors of inflammasome signaling (IL-1 beta secretion); THP-1 LPS/ATP IL-1B secretion, AlphaLISA, 16 h; stronger effect = lower value; activity change, % at 57.5 µM; hit rate 4.7% among 360,000; AID 743279; in the data active means activity change below about -50%; inconclusive means mostly about -30% to -49%; further: on the % scale 0 is the no-effect control and ±100 the full control effect
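THP-1 cells pretreated 1 hr with compounds (up to 57.5 uM final), then stimulated with LPS (250 ng/mL final) plus ATP (1.25 mM final); secreted IL-1B measured by AlphaLISA after 16 hr, decreased signal indicating inhibition.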
TDP1 cell CPT: DT40-hTDP1 cell growth loss with CPT | chicken DT40 Tdp1-/-;hTDP1 cells + 20 nM CPT, ATP luminescence, 48 h | Potency, µM (series often up to 46.2 µM), inactives show at the top dose activity change, negative = growth inhibition, hits mostly inhibitors | hit rate 12% among 420,000 | AID 686979; further: potency means the concentration at half of the fitted maximal effect; on the % scale 0 is the no-effect control and ±100 the full control effect; nearly all actives have a fitted effect of over 55% in size
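Cell growth measured by CellTiter-Glo luminescence after a minimum 48 h, 37 C compound exposure with 20 nM CPT in Tdp1-knockout DT40 cells stably expressing hTDP1, seeded 400/well; qHTS titration format.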
BCR signal inh: blocks chronic active B-cell receptor signaling | ABC-DLBCL IkBa-CBG/CBR reporter, luminescence ratio, 4 h | Potency, µM (titrated, usually from 46.1 µM), without a hit: at the top dose activity change, negative = inhibition, hits mostly inhibitors | hit rate 0.05% among 340,000 | AID 493014; active means well fitted inhibition curve with a large enough effect in the signal ratio, with a control signal flat, not every such curve was filed as active; inconclusive means small, poorly fitted or top-dose-only effect, or effect the other way, or a change in a side signal; the % refers to the signal ratio;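 further: potency means the concentration at half of the fitted maximal effect; plate controls were basal doxycycline-induced cells for no effect and cells given 10 µM MG132 for full effect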
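Concentration-response series (up to 46 uM) were applied to TMD8 dual-reporter cells for 4 h at 37C with doxycycline. Green/red ratio, after filter-overlap correction, defined %Activity; red signal alone was normalised to basal cells and zero luminescence.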
MCF10A rereplic: DNA re-replication induction in MCF 10a cells | AID 624296 | hit rate 2.9% among 350,000 | MCF 10A DNA re-replication, Hoechst nuclear intensity, 48 h | Potency, µM (titrated, usually from 46.1 µM), for inactives: at the highest dose activity, positive = re-replication, most hits filed as activators; further: potency means the concentration at half of the fitted maximal effect; % of control where 0% means no effect; nearly all actives have a fitted effect of over 50% in size
TDP1 cell noCPT: qHTS for Inhibitors of human tyrosyl-DNA phosphodiesterase 1 (TDP1): qHTS in cells in absence of CPT; DT40 Tdp1-/- hTDP1 cells, no CPT, ATP luminescence, 48 h; Potency, µM (doses to about 46.2 µM), for the others: top-dose activity change, negative = growth inhibition, actives largely listed as inhibitors; hit rate 15% among 420,000; further: potency means the concentration at half of the fitted maximal effect; on the % scale 0 is the no-effect control and ±100 the full control effect; nearly all actives have a fitted effect of over 55% in size
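Seeded 400 DT40-hTDP1 cells/well (vehicle DMSO, no 20 nM CPT); pinned compounds; ≥48 hr at 37 °C; CellTiter-Glo luminescence as viability measure.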
Active calls of the source: *; ? = inconclusive; nt = no result given; [ ] = remark or other dose. Unless noted, the call rests on the fitted dose curve; in most records, active means well fitted curve in the direction sought with a large enough effect; inconclusive means small, poorly fitted or top-dose-only effect, or another doubt; inactive means no such curve, though single readings can be large; an effect the other way counts as inactive or inconclusive.

SMILES	SW480 rereplic	IL1B secr inh	TDP1 cell CPT	BCR signal inh	MCF10A rereplic	TDP1 cell noCPT
Cc1ccc(NC(=O)COC(=O)CC2SC(N3CCCC3)=NC2=O)cc1 (stereo not given)	?	3.3	3.0%	5.0%	1.3%	-0.4%
Cn1c(O)c(N=NC(=O)c2ccccc2O)c2ccccc21	?	-1.6	13µM*	?	?	16.4µM*
CC(C)NC(=O)C1=CC(c2ccc3c(c2)OCO3)=NS(=O)(=O)N1C	nt	nt	1.2%	nt	nt	-6.4%
Cn1c(=O)c2c(SCC(=O)NCc3ccco3)nc(-c3ccccc3)nc2n(C)c1=O	nt	nt	4.4%	nt	nt	-14.4%
CC1CC(C)CN(C(=O)CSc2ncnc3sccc23)C1 (stereo not given)	-4.8%	-15.3	-12.3%	-1.9%	11.7%	-13.6%
N#Cc1c(Nc2ccccc2C(F)(F)F)s[nH]c1=O	?	nt	20.6µM*	?	18.4µM*	20.6µM*
Cc1cccc(OCC(=O)NCc2ccc3c(c2)CCN3C(=O)c2ccccc2)c1	nt	nt	?	-7.3%	nt	23.1µM*
COc1ccc(C)cc1NS(=O)(=O)c1ccc2c(c1)n(C)c(=O)n2C	-2.1%	23.6	-2.2%	-1.5%	0.6%	?
CCC1C(=O)NCCN1Cc1ccc2c(c1)CN(Cc1cccc(OC)c1OC)CCO2 (stereo not given)	nt	nt	0.731µM*	nt	nt	-19.2%
O=C1c2cccnc2C(=O)N1c1nc(-c2ccccc2)cs1	nt	nt	-20.8%	nt	nt	-29.3%
COc1cccc(NC(=O)/C=C/c2ccco2)c1	-6.9%	?	-22.6%	?	16.7%	?
CCOC(=O)c1ccc(CNc2ncnc3nc[nH]c23)cc1	nt	nt	3.98µM*	nt	nt	11.2µM*
Cc1ccc(S(=O)(=O)NCC2NCCc3ccccc32)cc1 (stereo not given)	-4.5%	-1.3	-9.1%	?	-5.8%	23.1µM*
CCOC(=O)c1nnn(CC(=O)Nc2cccc(Cl)c2C)c1C(=O)OCC	5.3%	18.9	?	-2.9%	16.7%	-3.2%
CCCCC[C@H](C)N1C[C@H](COCc2ccccc2)Oc2cc(N3CCC[C@H]3C(N)=O)ccc2S1(=O)=O	nt	-28.5	?	nt	nt	?
CCCn1cc(CN2CCC(Cc3ccccc3)(C(=O)OCC)CC2)c(C)n1	-0.7%	0.0	?	0.3%	?	?
Oc1c(C(Nc2nccs2)c2ccc(C(F)(F)F)cc2)ccc2cccnc12 (stereo not given)	1.3µM*	-102.6*	?	?	?	?
Cc1ccc(Cl)cc1NC(=O)CSCc1cnn(-c2ccccc2)c1-n1cccc1	nt	nt	16.4µM*	nt	nt	16.4µM*
C[C@H]1O[C@@H](O[C@H]2[C@@H](O)C[C@H](O[C@H]3[C@@H](O)C[C@H](O[C@H]4CC[C@@]5(C)[C@H](CC[C@@H]6[C@@H]5C[C@@H](O)[C@]5(C)[C@@H](C7=CC(=O)OC7)CC[C@]65O)C4)O[C@@H]3C)O[C@@H]2C)C[C@H](O)[C@@H]1O	0.411µM*	-62.7*	0.841µM*	?	?	0.596µM*
COC(=O)c1cccc(N2CCCC2=O)c1	3.2%	-9.7	-7.5%	0.2%	-0.2%	5.2%
Cc1cc(NC(=O)Nc2ccccc2F)ccc1Br	?	-50.3*	?	?	18.4µM*	?
Cc1ccccc1CN1c2ccccc2-c2nc(SCC(=O)c3ccccc3)ncc2S1(=O)=O	nt	nt	0.4%	nt	nt	-0.3%
COC(=O)c1c(SCC(=O)Nc2cccc(Cl)c2C)[nH]c2ccccc2c1=O	nt	nt	23.1µM*	nt	nt	?
CC1(Cc2cccc(C(F)(F)F)c2)C(=O)Nc2ccc(-c3ccc(F)c(Cl)c3)cc21 (stereo not given)	nt	-69.8*	?	nt	nt	23.1µM*
CC(=O)Oc1ccc(C#C/C=C2\c3ccccc3C(=O)N2c2ccccc2)cc1	?	-99.6*	23.1µM*	0.0%	?	20.6µM*
SMILES	SW480 rereplic	IL1B secr inh	TDP1 cell CPT	BCR signal inh	MCF10A rereplic	TDP1 cell noCPT
CCCCCCCCCCn1ccc(=N)cc1	20.6µM*	-95.1*	0.0058µM*	?	?	0.0184µM*
COc1ccc(CN(C)C(=O)CCN(c2ccccc2)S(=O)(=O)c2ccc(C)cc2)c(OC)c1	?	-6.0	20.6µM*	-7.3%	8.7%	23.1µM*
O=C(Nc1ccncc1)c1cccc(S(=O)(=O)N2CCc3ccccc32)c1	?	?	5.8µM*	-0.8%	4.3%	6.51µM*
COc1ccc(-n2c(SC3CCOC3=O)nc3ccccc3c2=O)cc1Cl (stereo not given)	?	-12.8	13µM*	2.9%	-4.3%	?
O=C1CCC(=O)O1	?	-53.5*	-0.5%	-0.6%	-33.4%	5.2%
O=S(=O)(Nc1cc2nc3ccccc3nc2n1Cc1ccccc1)c1ccc(Cl)cc1	10µM*	-91.3*	?	?	7.31µM*	23.1µM*
CNC(=O)c1c(NC(=O)c2ccco2)sc2c1CCCC2	-7.0%	-81.1*	-25.8%	?	7.4%	-27.7%
Cc1ccc(S(=O)(=O)N2CC3(O)CN(C(=O)OC(C)C)N(C(=O)OC(C)C)CC3(OC(=O)NC3CCCC3)C2)cc1 (stereo not given)	nt	-15.2	?	nt	nt	23.1µM*
CCCn1c(N)c(C(=O)CN(C)CC(=O)Nc2c(Cl)cccc2Cl)c(=O)[nH]c1=O	-0.2%	?	16.4µM*	-2.6%	8.1%	23.1µM*
Cc1nc2c(C)cccc2cc1C(=O)N/N=C/c1ccc(O)cc1	14.6%	-9.3	29.1µM*	-17.3%	?	?
CCn1cc(/C=C(\NC(=O)c2ccccc2F)C(=O)N2CCN(C)CC2)c2ccccc21	nt	-28.6	?	nt	nt	-28.7%
COC(=O)c1ccc(CN2C(=O)C(C)N(C(=O)c3c(F)cccc3F)c3ccccc32)cc1 (stereo not given)	-6.1%	10.9	14.6µM*	-4.7%	24.1%	8.2µM*
CCOC(=O)Cn1nc(-c2ccccc2)nc1-c1ccccc1	0.5%	19.6	-3.2%	1.3%	6.3%	-28.5%
COc1cc(/C=C2\SC(=S)N(C(C(=O)O)c3ccccc3)C2=O)ccc1O (stereo not given)	-21.9%	0.0	0.2%	25.4%	2.3%	-4.7%
CCOc1ccc(C(=O)N(Cc2cc(OC)c(OC)c(OC)c2)c2ccccn2)cc1	nt	nt	14.6µM*	nt	nt	20.6µM*
